The list is not random: actives were taken first. Their share in the collection is about 19%.
SW480 rereplic: A quantitative high throughput screen for small molecules that induce DNA re-replication in SW480 colon adenocarcinoma cells; AID 624297, 2012; SW480 DNA re-replication, Hoechst DNA content imaging, 48 h; 340,000 tested, 1.8% active; Potency, µM (series often up to 46.1 µM), for the others: at the top dose re-replication activation, most hits filed as activators; also: potency is read from the fitted curve at half-maximal effect; % of control where 0% means no effect; nearly all actives have a fitted effect of over 55% in size
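250 cells/well; 23 nL cpd via pin tool; 48 hr, 37 C, 5% CO2; Hoechst 40 min; imager read of total nuclear intensity, ex 405/em 500-530 nm.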
TDP1 cell noCPT: qHTS for Inhibitors of human tyrosyl-DNA phosphodiesterase 1 (TDP1): qHTS in cells in absence of CPT. DT40 Tdp1-/- hTDP1 cells, no CPT, ATP luminescence, 48 h. Potency, µM (doses to about 46.2 µM), for inactives: at the highest dose activity change, negative = growth inhibition, actives largely listed as inhibitors. 420,000 tested, 15% active; also: potency is read from the fitted curve at half-maximal effect; % is scaled to controls: 0 for no effect and ±100 for the full control effect; nearly all actives have a fitted effect of over 55% in size
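Seeded 400 DT40-hTDP1 cells/well (vehicle DMSO, no 20 nM CPT); pinned compounds; ≥48 hr at 37 °C; CellTiter-Glo luminescence as viability measure.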
Chronic BCR inh: qHTS Assay to Find Inhibitors of Chronic Active B-Cell Receptor Signaling | 340,000 tested, 0.05% active | Potency, µM (doses to about 46.1 µM), inactives show at the highest dose activity change, negative = inhibition, actives largely listed as inhibitors | AID 493014, 2011 | ABC-DLBCL IkBa-CBG/CBR reporter, luminescence ratio, 4 h; active = well fitted inhibition curve with a large enough effect in the signal ratio, with a control signal flat, not every such curve was filed as active; inconclusive = small, poorly fitted or top-dose-only effect, or effect the other way, or a change in a side signal; the % refers to the signal ratio;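 also: potency is read from the fitted curve at half-maximal effect; plate controls were basal doxycycline-induced cells for no effect and cells given 10 µM MG132 for full effect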
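Compounds up to 46 uM were incubated four hours with TMD8 cells whose green CBG68 luciferase is fused to IkappaBalpha; red CBR luminescence normalised the signal, and concentration-effect curves were fitted to fusion, red and ratio data.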
MCF10A rereplic: A quantitative high throughput screen for small molecules that induce DNA re-replication in MCF 10a normal breast cells | 350,000 tested, 2.9% active | MCF 10A DNA re-replication, Hoechst nuclear intensity, 48 h | Potency, µM (series often up to 46.1 µM), without a hit: at the highest dose activity, positive = re-replication, usual class: activators | AID 624296, 2012; also: potency is read from the fitted curve at half-maximal effect; % of control where 0% means no effect; nearly all actives have a fitted effect of over 50% in size
TDP1 cell CPT: qHTS for Inhibitors of human tyrosyl-DNA phosphodiesterase 1 (TDP1): qHTS in cells in presence of CPT; chicken DT40 Tdp1-/-;hTDP1 cells + 20 nM CPT, ATP luminescence, 48 h; AID 686979, 2013; 420,000 tested, 12% active; Potency, µM (doses to about 46.2 µM), for the others: top-dose activity change, negative = growth inhibition, usual class: inhibitors; also: potency is read from the fitted curve at half-maximal effect; % is scaled to controls: 0 for no effect and ±100 for the full control effect; nearly all actives have a fitted effect of over 55% in size
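Chicken DT40 Tdp1-/- cells stably complemented with human TDP1 were seeded at 400 cells/well in medium containing 20 nM camptothecin, exposed to pin-transferred compounds, and grown at 37 °C for at least 48 hr. Viability was read as ATP luminescence.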
IL-1B inflam inh: qHTS for Inhibitors of Inflammasome Signaling: IL-1-beta AlphaLISA Primary Screen; activity change, % at 57.5 µM; THP-1 LPS/ATP IL-1B secretion, AlphaLISA, 16 h; active compounds read low; 360,000 tested, 4.7% active; in the data active = activity change below about -50%; inconclusive = mostly about -30% to -49%; also: % is scaled to controls: 0 for no effect and ±100 for the full control effect
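THP-1 cells pretreated 1 hr with compounds (up to 57.5 uM final), then stimulated with LPS (250 ng/mL final) plus ATP (1.25 mM final); secreted IL-1B measured by AlphaLISA after 16 hr, decreased signal indicating inhibition.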
Numbers without * were called inactive; ? = inconclusive; . = no result shown; [ ] = remark or other dose. Unless noted, calls follow the shape of the dose curve; as a rule, active = well fitted curve in the direction sought with a large enough effect; inconclusive = small, poorly fitted or top-dose-only effect, or another doubt; inactive = no such curve, though single readings can be large; an effect the other way counts as inactive or inconclusive.

SMILES	SW480 rereplic	TDP1 cell noCPT	Chronic BCR inh	MCF10A rereplic	TDP1 cell CPT	IL-1B inflam inh
O=C(c1ccc(-c2cccc(C(F)(F)F)c2)o1)N1CCN(c2ccccc2)CC1	6%	-5%	4%	3%	-2%	-2
O=C(CSc1nc2ccccc2c(=O)n1-c1ccccc1)N1CCc2ccccc21	-7%	?	-1%	-5%	?	19
COc1cccc(-c2nn(-c3ccccc3)cc2C(=O)O)c1	-3%	0%	?	-10%	-6%	27
CC1(OC(=O)C2CCCC2)C(=O)C=C2C=C(c3ccsc3)N(CCc3c[nH]c4ccccc34)C=C2C1=O (configuration not stated)	8%	?	10%	-18%	21µM*	-7
CCc1ccc(N(CC(=O)Nc2ccccc2C(=O)N2CCOCC2)S(C)(=O)=O)cc1	-2%	0%	-1%	-8%	-3%	-3
CN(C[C@H](Cc1ccccc1)N(C[C@H](Cc1ccccc1)N(CCc1cc(C(F)(F)F)cc(C(F)(F)F)c1)N=O)N=O)N=O	-1%	21µM*	10%	-16%	?	-8
COc1ccc(NC(=O)/C(=C\c2ccc(OC)c(OC)c2)NC(=O)c2ccco2)cc1	?	12%	-1%	-2%	15%	0
CCOc1ccccc1C(=O)OCC(=O)Nc1nnc(-c2ccccc2)o1	-2%	16µM*	?	12%	?	15
CC(=O)N1CCCC(C(=O)c2ccc3c4c(cccc24)CC3)C1 (configuration not stated)	0%	23µM*	-14%	-3%	-28%	5
CC(Sc1c[nH]c2ccccc12)C(=O)O (configuration not stated)	?	-9%	-10%	8.2µM*	-9%	32
CCN1CC(CN(C)Cc2cn(-c3ccc(C)cc3)nc2-c2cccc(C)c2)CC1=O (configuration not stated)	0%	15µM*	?	8%	?	-86*
CN(C)CCN1CCN(C(c2ccnc3ccccc23)c2nnnn2-c2ccc3c(c2)OCCO3)CC1 (configuration not stated)	.	16µM*	.	.	-23%	-10
COc1ccc(NC(=S)Nc2ccccc2)cc1	-53%	?	?	-12%	?	-16
COc1cc2[nH]c3c(N4CCN(c5ccc(Cl)cc5)CC4)ncnc3c2cc1OC	?	18µM*	?	?	18µM*	22
CCSc1nnc(CNC(=O)C23CC4CC(CC(C4)C2)C3)n1C1CCCCC1	1%	26µM*	10%	5%	23µM*	7
Clc1ccc(-c2nc3ccc(Cl)cn3c2Cc2ccsc2)cc1	.	?	.	.	-27%	10
CN(C)C1=NCCN1CCC1CCCC1	-23%	?	1%	3%	?	8
Cn1c(-c2ccccc2[N+](=O)[O-])[n+](C)c2ccccc21	6%	5.8µM*	-8%	2%	13µM*	69
CN1CCN(S(=O)(=O)c2ccc(NC(=S)NC(=O)c3ccc(Cl)cc3)cc2)CC1	-1%	?	-6%	?	?	4
Cc1cccc2cc(/C=N/NC(=O)CN3CCCCC3)c(Cl)nc12	.	.	15%	.	.	.
CCOC(=O)C1=CN(Cc2cccc(F)c2)S(=O)(=O)NC1c1ccc(F)c(Cl)c1 (configuration not stated)	12%	?	?	?	?	0
CC1(C)C2CCC(CN)C1C2 (configuration not stated)	.	2%	.	.	14%	-3
O=C(N/N=C/c1ccccc1O)C1CC(=O)N(c2ccc(F)cc2)C1 (configuration not stated)	?	5.8µM*	1%	1%	3.3µM*	89
CCCn1cc2c(c1-c1ccc(C)cc1)c(=O)n(C)c(=O)n2C	-10%	21µM*	5%	-2%	?	8
COC(=O)C1CCN(C(=O)CC(NC(=O)C(F)(F)F)c2cccs2)CC1 (configuration not stated)	-3%	-4%	0%	?	8%	3
SMILES	SW480 rereplic	TDP1 cell noCPT	Chronic BCR inh	MCF10A rereplic	TDP1 cell CPT	IL-1B inflam inh
CCCc1cc(=O)oc2cc(OC(C)C(=O)NCCCn3ccnc3)ccc12 (configuration not stated)	0%	5%	17%	20%	-9%	33
COc1ccc(CN2C[C@@H](CO)O[C@@H](n3cnc4c(NC5CCC5)ncnc43)C2)cc1	.	?	.	.	?	-14
CCOc1cc(/C=N/NC(=O)CNc2cccc(C)c2)ccc1OC(=O)c1ccccc1	0%	18µM*	-11%	1%	?	-7
Cc1cccc(C)c1NC(=O)C1C(c2ccc3c(c2)OCO3)=Nc2ccccc2N1C(=O)c1ccccn1 (configuration not stated)	.	21µM*	.	.	?	40
CSCCC(NC(=O)OCc1ccccc1)C(=O)O (configuration not stated)	-4%	6%	-2%	-5%	-2%	11
CC(C)S(=O)(=O)N1CCCC(c2cc(C(=O)NCc3ccccc3)no2)C1 (configuration not stated)	.	-11%	.	.	-3%	-14
Cc1ccc(C(=O)NC(C)c2ccc3c(c2)OCO3)s1 (configuration not stated)	-54%	16µM*	?	2%	13µM*	-1
Cc1ccc(C(=O)NCC(c2cccs2)S(=O)(=O)c2cccs2)cc1C (configuration not stated)	.	21µM*	?	.	12µM*	.
C[C@@H]1CCCCO[C@H](CN(C)C(=O)C2CCCCC2)[C@@H](C)CN([C@H](C)CO)C(=O)c2cc(N(C)C)ccc2O1	.	?	.	.	?	-17
O=C(NC(=S)Nc1ccc(S(=O)(=O)N2CCCCC2)cc1)c1ccc(Cl)cc1	-1%	10µM*	?	15%	16µM*	9
COc1ccc(S(=O)(=O)N2CCN(C(=O)Nc3ccccc3OC)CC2)cc1	-6%	5%	-14%	2%	-18%	6
CCOc1cc(O)c(-c2[nH]ncc2-c2nc(C)cs2)cc1CC	?	21µM*	?	?	23µM*	5
Cc1ccc(Cl)cc1N1CCN(C(=O)COc2ccc(S(=O)(=O)NC(C)C)cc2)CC1	-2%	18µM*	?	10%	13µM*	-11
C[C@H](NC(=O)c1ccc(C(C)(C)C)cc1)C(=O)N1CCN(C/C=C/c2ccccc2)CC1	-7%	21µM*	-12%	?	?	?
O=C(NC(=S)N1CCN(Cc2ccc3c(c2)OCO3)CC1)c1cccc(Br)c1	0%	15µM*	-1%	11%	16µM*	-6
COc1cc([N+](=O)[O-])c(C)cc1NC(=O)c1ccc(OC)c(OC)c1	.	?	.	.	-18%	-17
Oc1ccc2ccccc2c1/C=N/Nc1ccccc1	-3%	2%	11%	9%	6%	1

High-throughput results: PubChem, National Center for Advancing Translational Sciences (NCATS)
